In the library only some 4.1% were active in any assay of this set; here they are far more common.
ALR inh: inhibitors of human ALR sulfhydryl oxidase, primary screen, biochemical, H2O2 detection, HRP-luminol luminescence, single point. FAD-linked sulfhydryl oxidase ALR (Homo sapiens), P55789. purified ALR, DTT oxidation. inhibition, % (concentration not given with the values). hit rate 3.8% among 290,000. AID 485317, 2010;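 active means mean replicate inhibition above about 79%, with every replicate also reaching it, limit read from the data; inconclusive means only one of the two criteria met; inactive means mean below limit and not every replicate reaching it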
Target sequence (P55789 whole entry, looked up): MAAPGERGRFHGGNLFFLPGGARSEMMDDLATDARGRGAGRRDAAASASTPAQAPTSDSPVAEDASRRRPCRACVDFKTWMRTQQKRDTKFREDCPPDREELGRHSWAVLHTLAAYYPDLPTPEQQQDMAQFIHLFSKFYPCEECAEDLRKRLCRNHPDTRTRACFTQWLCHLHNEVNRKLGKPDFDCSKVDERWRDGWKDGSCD
CFTR F508del cor: F508del CFTR correction, initial screen, CFBE line, single point | hit rate 0.36% among 350,000 | activity (quench increase), % at 7.58 µM | CFBE cells, YFP halide quenching; stimulated with forskolin plus potentiator P3; % fluorescence drop versus neutral controls | AID 720511, 2013;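 active means mean added fluorescence quench of at least 8% versus neutral control, with both replicates also reaching 8%; inconclusive means only one of the mean or replicate conditions met; inactive means mean below 8% and not both replicates reaching 8%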;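 further: cells transiently co-express mutant CFTR-F508del with the halide-sensitive YFP; corrector assay measuring rescue of mutant channel to the surface after 24 h compound exposure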
PglD inh: C. jejuni PglD acetyltransferase inhibitors, primary screen, biochemical, DTNB colorimetric, single point; UDP-N-acetylbacillosamine N-acetyltransferase PglD (Campylobacter jejuni); purified PglD enzyme, DTNB colorimetric CoA detection; inhibition, % at 12.5 µM; hit rate 0.098% among 360,000; AID 602405, 2012; in the data active means inhibition above about 16%, passing the limit was not always enough; inconclusive means no clear call, values can overlap the other calls
HIV Env fusion: inhibitors of HIV-1 Env-driven cell-cell fusion, primary screen, HeLa-JRFL effector, CEM21 target cells, luciferase; inhibition, % at 12.3 µM; hit rate 1.1% among 360,000; AID 651610, 2012;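 active means mean replicate inhibition score of at least 50 and every replicate individually at or above 50; inconclusive means only one of the two criteria met; inactive means mean below 50 and not all replicates reaching 50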;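 further: 0% = plate neutral controls and 100% = maraviroc near 300 nM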
NSD2 HMT inh: NSD2 histone methyltransferase inhibitors, primary screen, biochemical, AlphaScreen, single concentration, set 2; Histone-lysine N-methyltransferase NSD2 (Homo sapiens), O96028; NSD2 peptide methylation, 120 min; inhibition, % at 12.5 µM; hit rate 0.54% among 310,000; AID 743445, 2014; in the data active means inhibition above about 50%
CASP6 VEID inh: human caspase-6 inhibitors, primary screen, biochemical, VEID-R110 fluorescence, single point, set 2; purified caspase-6, Z-VEID-R110 cleavage fluorescence; hit rate 0.53% among 350,000; AID 686996, 2013; P55212; inhibition, % at 12.5 µM;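 active means mean inhibition across replicates at least about 35%, with every replicate also reaching that limit, limit read from the data; inconclusive means only one of the two criteria met; inactive means neither criterion met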;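 further: 0% = median of neutral control wells and 100% = no fluorescence left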
Target sequence (P55212 24-179 limits assumed): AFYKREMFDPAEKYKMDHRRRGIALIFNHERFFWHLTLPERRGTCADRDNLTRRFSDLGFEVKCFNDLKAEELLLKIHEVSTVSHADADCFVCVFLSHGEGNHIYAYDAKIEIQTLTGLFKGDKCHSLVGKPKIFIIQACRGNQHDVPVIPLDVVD
Target sequence (P55212 194-293 limits assumed): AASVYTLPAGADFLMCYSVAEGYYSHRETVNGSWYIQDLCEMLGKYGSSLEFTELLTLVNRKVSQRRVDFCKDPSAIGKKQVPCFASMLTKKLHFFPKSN
AlphaScreen art: AlphaScreen signal interference with preloaded methylated product, dose response, artefact control for NSD2 inhibitor project, biochemical, cherry-picked samples | shares compounds with NSD2 HMT inh | AlphaScreen artifact counterscreen, preloaded methylated H4 peptide | AC35, µM (doses to about 10 µM), without a hit: top-dose activity change, negative = signal loss | hit rate 9.4% among 1,500; call rule not given here
* hit, by the source's call; ? = inconclusive; nt = no result shown; [ ] = remark or other dose.

SMILES	ALR inh	CFTR F508del cor	PglD inh	HIV Env fusion	NSD2 HMT inh	CASP6 VEID inh	AlphaScreen art
Cc1ccc(S(=O)(=O)N[C@H]2CC[C@H](CCNC(=O)Cc3ccccn3)O[C@@H]2CO)cc1	nt	-0.4	0.5	12.3[16.7 µM]	nt	-4.5	nt
CN1CCCCCC1=Nc1ccc([N+](=O)[O-])cc1	1.3	-1.5	7.6	10.2	56.7*	-2.5	-2.4%
CO[C@@H]1CN(C)C(=O)c2ccc(NC(=O)c3cccc(F)c3)cc2OC[C@H](C)N(C)C[C@@H]1C	nt	-3.0	nt	nt	nt	nt	nt
CCOc1ccc(NC(=O)N(CCCN2CCOCC2)Cc2cccnc2)cc1	-6.3	-1.5	-2.7	7.1	nt	-6.3	nt
COc1ccccc1OCCn1cc(C(=O)c2ccco2)c2ccccc21	22.5	nt	4.9	-5.2	-0.6	nt	nt
CCc1ccc(NC(=O)c2cc(-c3ccc4c(c3)OCO4)on2)cc1	nt	1.1	-4.5	-3.7	87.0*	-2.3	1.0%
COc1ccc(/C=C/C(=O)OCC(=O)NCC2CCCO2)cc1 (stereo unspecified)	0.4	-0.5	nt	1.7	53.9*	0.6	1.6%
CN(C)C(=O)C[C@H]1C[C@H]2c3cc(NC(=O)NC4CCCC4)ccc3O[C@H]2[C@@H](CO)O1	nt	-0.5	2.7	-9.8[16.7 µM]	nt	9.0	nt
Cc1ccccc1NC(=S)Nc1cccc2cnccc12	nt	-4.7	3.7	-5.4	103.9*	17.0	6.1%
CN(C)S(=O)(=O)c1cccc(NC(=O)c2cc([N+](=O)[O-])ccc2N2CCCCC2)c1	-2.2	1.9	3.1	3.3	-0.1	1.9	nt
CC(=O)Nc1ccc(NC(=O)COc2ccc(-c3ccc(C#N)cc3)cc2)cc1	0.3	-0.4	-0.6	3.6	-0.9	-4.9	nt
COc1ccc(C2C(C(=O)c3ccco3)=C(O)C(=O)N2CC2CCCO2)cc1OC (stereo unspecified)	nt	1.5	-1.5	6.0	61.9*	9.7	-5.8%
O=C(O)CCCN1C(=O)/C(=C/C=C/c2ccco2)SC1=S	?	-2.5	nt	14.2	110.0*	81.5*	-12.7%
CC1NC(=O)NC1CCCCCC(=O)Nc1ccc(F)c(Cl)c1 (stereo unspecified)	-8.7	-1.3	nt	-3.3	102.6*	-6.4	3.8µM*
CO[C@H]1CN(C)C(=O)c2ccc(NC(=O)c3ccc(F)cc3)cc2OC[C@H](C)N(C)C[C@@H]1C	nt	-2.2	nt	nt	nt	-0.2	nt
CCOc1ccc(NC(=O)CN(c2cccc(C(F)(F)F)c2)S(C)(=O)=O)cc1	1.1	nt	-0.7	-61.6	113.0*	nt	0.3%
COc1ccc(OC)c(S(=O)(=O)N(CCc2ccc(OC)c(OC)c2)Cc2cccs2)c1	nt	nt	nt	nt	-5.1	nt	nt
CO[C@@H]1CN(C)C(=O)c2cc(NC(=O)C3CCOCC3)ccc2OC[C@H](C)N(C(C)=O)C[C@@H]1C	nt	-1.2	nt	-1.8[16.7 µM]	nt	nt	nt
COc1ccc(N2C(=O)N3[C@H](c4ccc(Br)cc4)[C@@H]4C(=O)N(C(C)(C)C)C(=O)[C@@H]4[C@]3(Cc3ccccc3)C2=O)cc1	-1.6	2.4	0.5	26.0	nt	0.7	nt
Cc1cccn2c(=O)c3cc(C(=O)NCCCn4ccnc4)n(C)c3nc12	nt	nt	-1.3	-55.4	117.7*	nt	2.3%
Cn1ncc(Cl)c1C(=O)Nc1cc(C(F)(F)F)ccc1F	-11.7	nt	-0.1	-478.4	127.4*	nt	1.1%
O=C1C[C@@H](c2ccccc2)Oc2cc(O)cc(O)c21	6.5	-1.3	1.1	-19.9	nt	3.3	nt
C[C@@H]1CN([C@@H](C)CO)C(=O)c2cc(-c3cccnc3)cnc2O[C@@H]1CN(C)C(=O)Nc1ccc2c(c1)OCO2	nt	1.3	1.1	7.5[16.7 µM]	nt	1.0	nt
O=C(Nc1ccc(Br)cc1)c1ccc(-n2cnnn2)cc1	1.1	-2.1	-0.6	12.3	105.0*	2.7	-3.5%
Cc1cc(C)cc(NC(=O)C2C3C=CC4(O3)C2C(=O)N(CCCN2CCCC2)C4C(=O)NC2CCCC(C)C2C)c1 (stereo unspecified)	nt	-2.0	1.1	3.3	50.3*	-9.4	2.7%
O=C1C=C(NCc2ccccc2)c2ccccc2C1=O	nt	-0.8	nt	36.5	140.3*	80.4*	-1.9%

Bioassay records as filed in PubChem.
